According to the supplement of paper PMC8975748:
Counter-ions that a name gives are not always drawn.

The compounds below were run on Saccharomyces cerevisiae BY4741 SeMeCo community (assay: z-score of subpopulation abundance vs DMSO median, subpopulation auxotrophic for LUM; higher = larger share of this subpopulation than in DMSO controls). Details: 10 µM; 24 h; SM minimal medium; subpopulation (auxotrophy): LUM.
Description: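 Fluorescent four-plasmid SeMeCo (self-establishing metabolically cooperating S. cerevisiae BY4741 community; plasmids pH-mRuby2, pL-mWasabi, pU-eCFP, pM-TagRFP657) was grown 24 h in minimal SM medium with each Selleck FDA-approved drug at 10 µM in 384-well plates. Cells were fixed and imaged by high-content confocal microscopy. For each auxotrophic subpopulation (and the prototroph), a z-score gives the deviation from the DMSO vehicle-control population median.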

SMILES	z-score of subpopulation abundance
CN1C(=O)COc2c(C(=O)NC3CN4CCC3CC4)cc(Cl)cc21 (centres undefined) [Azasetron HCl]	-0.38
CCN1CC2(OC(=O)c3ccccc3NC(C)=O)CCC(OC)C34C1C(CC23)C1(O)CC(OC)C2CC4C1(O)C2OC (centres undefined) [Lappaconitine]	0.98
CN[C@@H]1[C@@H](O)[C@@H](O[C@@H]2[C@@H](O)[C@H](O[C@H]3O[C@H]([C@@H](C)O)[C@@H](O)[C@H](O)[C@H]3N)[C@@H](N)C[C@H]2N)OC[C@]1(C)O [Geneticin (G418 Sulfate)]	-0.36
CN(C)C(=O)Oc1cccc([N+](C)(C)C)c1 [Neostigmine Bromide]	0.02
Nc1nc(N)nc(NC2CC2)n1 [Cyromazine]	0.89
COc1ccc(C=O)cc1 [p-Anisaldehyde]	-0.69
NCCc1c[nH]c2ccc(O)cc12 [Serotonin HCl]	-0.88
CN(C)[C@@H]1C(=O)C(C(N)=O)=C(O)[C@@]2(O)C(=O)C3=C(O)c4c(O)cccc4[C@@](C)(O)[C@H]3C[C@@H]12 [Tetracycline HCl]	-0.52
CC[C@H]1[C@@H]2C[C@H]3[C@@H]4N(C)c5ccccc5[C@]45C[C@@H]([C@@H]2[C@H]5O)N3[C@@H]1O [Ajmaline]	-0.35
Nc1ccncc1 [4-Aminopyridine]	0.34
C[C@@H]1CC[C@H]2[C@@H](C)C(=O)O[C@@H]3O[C@@]4(C)CC[C@@H]1[C@]32OO4 [Artemisinin]	-0.97
CC(NC(C)(C)C)C(=O)c1cccc(Cl)c1 (centres undefined) [Amfebutamone (Bupropion) HCl]	-0.86
CN1c2ccccc2C(NCCCCCCC(=O)O)c2ccc(Cl)cc2S1(=O)=O (centres undefined) [Tianeptine sodium]	0.15
COc1ccc(C(CN(C)C)C2(O)CCCCC2)cc1 (centres undefined) [Venlafaxine]	0
CCOC(=O)Nc1ccc(NCc2ccc(F)cc2)cc1N [Retigabine 2HCl]	-0.01
CC[N+](C)(CC)CCOC(=O)C(O)(c1ccccc1)c1ccccc1 [Methylbenactyzine Bromide]	-1.06
C#C[C@]1(O)C=C[C@H]2[C@@H]3CCC4=CC(=O)CC[C@@H]4[C@H]3CC[C@@]21CC [Gestodene]	0.24

SMILES	z-score of subpopulation abundance
CN(C)[C@@H]1C(=O)C(C(N)=O)=C(O)[C@@]2(O)C(=O)C3=C(O)c4c(O)cccc4[C@@](C)(O)[C@H]3[C@H](O)[C@@H]12 [Oxytetracycline (Terramycin)]	0.18
C[C@H]1O[C@H](O[C@H]2[C@H](O)[C@@H](O)[C@@H](O)[C@H](O)[C@@H]2O)[C@@H](N)C[C@@H]1NC(=N)C(=O)O [Kasugamycin hydrochloride]	0.34
C[C@@H]1O[C@@H](O[C@H]2C[C@@H](O)[C@]3(CO)[C@H]4[C@H](O)C[C@]5(C)[C@@H](C6=CC(=O)OC6)CC[C@]5(O)[C@@H]4CC[C@]3(O)C2)[C@H](O)[C@H](O)[C@H]1O [Ouabain]	-0.83
CCN(C)C(=O)Oc1cccc([C@H](C)N(C)C)c1 [Rivastigmine]	-0.27
C[N+]1(C)[C@@H]2C[C@@H](OC(=O)[C@H](CO)c3ccccc3)C[C@H]1[C@@H]1O[C@@H]12 [Methscopolamine]	0.43
N[C@@H]1C[C@H]1c1ccccc1 [Tranylcypromine (2-PCPA) HCl]	-0.84
O=c1cccc2n1C[C@@H]1CNC[C@H]2C1 [Cytisine]	-0.47
O=c1[nH]c2ccccc2n1CCCN1CCC(n2c(=O)[nH]c3cc(Cl)ccc32)CC1 [Domperidone]	-0.33
C=CCN1C[C@H](C(=O)N(CCCN(C)C)C(=O)NCC)C[C@@H]2c3cccc4[nH]cc(c34)C[C@H]21 [Cabergoline]	0.18
NC(=O)CN1CCCC1=O [Piracetam]	2.09
COc1cc2c(cc1OC)C1CC(=O)C(CC(C)C)CN1CC2 (centres undefined) [Tetrabenazine (Xenazine)]	0.67
O=C(O[C@H]1C[N+]2(CCCOc3ccccc3)CCC1CC2)C(O)(c1cccs1)c1cccs1 [Aclidinium Bromide]	-0.16
CCOC(=O)Nc1ccc(NCc2ccc(F)cc2)cc1N [Retigabine]	-0.25
CN1[C@@H]2C[C@@H](OC(=O)[C@H](CO)c3ccccc3)C[C@H]1[C@@H]1O[C@@H]12 [Scopolamine HBr trihydrate]	-0.33
CN1[C@@H]2CC[C@H]1C[C@@H](OC(=O)C(CO)c1ccccc1)C2 (some centres undefined) [Atropine sulfate monohydrate]	0.28
C[N+]12CCC(CC1)C(OC(=O)C(O)(c1ccccc1)c1ccccc1)C2 (centres undefined) [Clidinium Bromide]	-0.9
CCCCCCCCCCCCCCCC[n+]1ccccc1 [Cetylpyridinium Chloride]	7.62
